# From PubChem BioAssay (NCATS)
# Where “and” joins values, the source holds several entries; their conditions need not be identical. Equal values may be shown once. Inconclusive results are not listed. Calls of active or inactive are those of the source. Unless noted, calls follow the shape of the full dose curve.
# What was measured:
# [1] = qHTS Assay for Lipid Storage Modulators (AID 1519); conditions: Drosophila S3 cells, BODIPY lipid droplet/cell ratio, laser cytometry, cells loaded with oleic acid; as to activity change, negative = inhibition: % is scaled to controls: 0 for no effect and ±100 for the full control effect
# Summary of the method: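 Cells seeded at 5,000 per well were treated with compounds over a concentration series and loaded with oleic acid (400 uM, as added). Lipid droplet fluorescence (488 nm excitation, 500-530 nm channel) was read by laser-scanning cytometry and normalized to 20 uM Triacsin C.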
# [2] = molecular target: Alpha-galactosidase A (Homo sapiens) (UniProt P06280); experiment: Counterscreen for Glucocerebrosidase Inhibitors: qHTS Assay for Human alpha-Galactosidase at pH 4.5 (AID 992; active = well fitted curve in the direction sought with a large enough effect; an effect the other way counts as inactive or inconclusive; also: 0% is about no effect); conditions: purified enzyme, fluorogenic substrate; series mostly up to 76.9 µM
# Alpha-galactosidase A (Homo sapiens), sequence (P06280 whole entry, looked up): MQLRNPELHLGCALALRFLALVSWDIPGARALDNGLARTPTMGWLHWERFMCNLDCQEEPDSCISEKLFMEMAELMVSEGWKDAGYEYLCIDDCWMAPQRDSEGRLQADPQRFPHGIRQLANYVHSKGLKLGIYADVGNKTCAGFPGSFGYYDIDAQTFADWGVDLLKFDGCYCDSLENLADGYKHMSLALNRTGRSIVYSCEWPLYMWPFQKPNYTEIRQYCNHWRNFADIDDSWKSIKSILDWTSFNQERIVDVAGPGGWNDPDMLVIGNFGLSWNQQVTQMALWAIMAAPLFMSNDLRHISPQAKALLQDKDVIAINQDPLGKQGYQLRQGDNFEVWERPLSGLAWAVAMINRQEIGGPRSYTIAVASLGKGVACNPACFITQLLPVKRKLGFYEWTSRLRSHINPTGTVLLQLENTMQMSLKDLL
# Summary of the method: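 Quantitative HTS: compounds tested from 0.7 nM up to 77 uM against 2 nM enzyme with 80 uM 4-MU alpha-D-galactopyranoside. The 20 min room-temperature reaction is stopped with 1M NaOH/1M glycine, pH 10.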
# [3] = molecular target: alpha-glucosidase (Oryza sativa, rice) (UniProt Q653V4); experiment: Counterscreen for Glucocerebrosidase Inhibitors: qHTS Assay for Rice alpha-Glucosidase at pH 5.0 (AID 997; active = well fitted curve in the direction sought with a large enough effect; an effect the other way counts as inactive or inconclusive;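 also: 0% = full activity with enzyme and -100% = basal without enzyme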); conditions: rice alpha-glucosidase enzyme activity; series mostly up to 76.9 µM
# Summary of the method: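 Rice alpha-glucosidase (4 nM final) with 400 uM 4-methylumbelliferyl-alpha-D-glucopyranoside in citrate buffer pH 5.0, 20 min at room temperature, stopped at pH 10; fluorescence 365/440 nm, compounds 0.7 nM–77 uM, AC50 from Hill fits.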
# [4] = Validation of Assay for Modulators of Lamin A Splicing (AID 1459; active = well fitted curve in the direction sought with a large enough effect in the signal ratio; the % refers to the signal ratio;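 also: cells exposed to compound for two days before reading; 0% is about no effect; ratio rise marks activators and ratio drop marks inhibitors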); conditions: Lamin A splicing dual RFP/GFP fluorescence reporter; series mostly up to 9.22 µM
# Summary of the method: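 Splicing correction is reported by an EGFP-containing lamin A minigene in stably transfected S3 HeLa cells, while DsRed2 controls for viability and nonspecific signal. Cells are exposed to compounds for 48 hrs before the GFP over RFP ratio is taken.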
# [5] = molecular target: DNA repair nuclease/redox regulator APEX1 (Homo sapiens) (UniProt P27695); experiment: qHTS Validation Assay for Inhibitors of the Human Apurinic/apyrimidinic Endonuclease 1 (APE1) (AID 1705; active = well fitted curve in the direction sought with a large enough effect; an effect the other way counts as inactive or inconclusive;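 also: TAMRA fluorescence gain over two minutes as APE1 cuts a quenched THF abasic duplex; % is scaled to controls: 0 for no effect and ±100 for the full control effect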); conditions: purified APE1 endonuclease activity, fluorescence, titration; series mostly up to 57.1 µM
# DNA repair nuclease/redox regulator APEX1 (Homo sapiens), sequence (P27695 whole entry, looked up): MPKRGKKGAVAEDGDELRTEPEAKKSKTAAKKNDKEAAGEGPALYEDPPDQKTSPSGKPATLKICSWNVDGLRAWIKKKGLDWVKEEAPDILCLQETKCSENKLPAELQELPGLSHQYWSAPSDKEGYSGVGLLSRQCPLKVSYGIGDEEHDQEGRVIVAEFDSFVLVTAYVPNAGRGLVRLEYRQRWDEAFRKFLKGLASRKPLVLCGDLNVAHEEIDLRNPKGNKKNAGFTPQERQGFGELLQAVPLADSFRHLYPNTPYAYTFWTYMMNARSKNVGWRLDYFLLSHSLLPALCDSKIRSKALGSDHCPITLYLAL
# Summary of the method: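 Endonuclease activity of human APE1 is followed as dequenching when the enzyme incises a tetrahydrofuran abasic site in a short duplex labelled 5'-TAMRA/3'-BHQ-2 (50 nM final), after 15 min enzyme–compound preincubation at room temperature.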
# [6] = Counterscreen for APE1 Inhibitors: Fluorescent Dye Displacement Validation Assay (AID 1707; active = well fitted curve in the direction sought with a large enough effect; an effect the other way counts as inactive or inconclusive;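 also: plate controls were ThO with dsDNA and no compound for no effect and ThO without dsDNA for full effect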); conditions: fluorescent dye displacement from DNA; series mostly up to 57.1 µM
# Summary of the method: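 Compounds are scored by their ability to displace Thiazole Orange (250 nM) from a 50 nM TAMRA-tagged duplex bearing a tetrahydrofuran abasic site. Buffer is 50 mM Tris-HCl pH7.5, 50mM NaCl, 2 mM MgCl2, 0.01% Tween-20.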
# [7] = molecular target: Endonuclease 4 (Escherichia coli (strain K12)) (UniProt P0A6C1); experiment: Counterscreen for APE1 Inhibitors: qHTS Validation Assay for Inhibitors of Endonuclease IV (AID 1708; active = well fitted curve in the direction sought with a large enough effect; an effect the other way counts as inactive or inconclusive; also: % is scaled to controls: 0 for no effect and ±100 for the full control effect); conditions: E. coli endonuclease IV, DNA cleavage fluorescence; series mostly up to 57.1 µM
# Summary of the method: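 Enzymatic AP-site incision assay using a double-stranded THF substrate labelled with TAMRA and BHQ-2; released fluorescence signals activity. Enzyme 2 nM, substrate 50 nM, 15 min compound preincubation.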
# [8] = qHTS for differential inhibitors of proliferation of Plasmodium falciparum line 3D7 (AID 1876; active = well fitted curve in the direction sought with a large enough effect; an effect the other way counts as inactive or inconclusive; also: potency is read from the fitted curve at half-maximal effect); conditions: P. falciparum 3D7 proliferation inhibition
# [9] = qHTS for differential inhibitors of proliferation of Plasmodium falciparum line Dd2 (AID 1882; active = well fitted curve in the direction sought with a large enough effect; an effect the other way counts as inactive or inconclusive;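 also: compound exposure of 72 h on infected erythrocytes; plate controls were DMSO vehicle for no effect and 0.29 µM artemisinin for full effect; nearly all actives have a fitted effect of over 65% in size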); conditions: series mostly up to 28.7 µM
# Summary of the method: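 SYBR Green I DNA fluorescence read-out, ex 485/em 535 nm. Signals were normalized to 0.29 uM artemisinin and DMSO wells, then corrected using vehicle-only plates flanking each stack. Parasite growth ran 72 h in erythrocytes before lysis.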
# [10] = qHTS for differential inhibitors of proliferation of Plasmodium falciparum line W2 (AID 1883; active = well fitted curve in the direction sought with a large enough effect; an effect the other way counts as inactive or inconclusive;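 also: potency is read from the fitted curve at half-maximal effect; parasites grown with compound for 72 h before lysis and staining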); conditions: Plasmodium falciparum W2 proliferation inhibition
# [11] = measured here: cell count channel max response
# [12] = measured here: lipid channel max response
structure (smiles),measurement,setting,value
Cc1cc(C(=O)NNCc2ccccc2)no1,"activity change, negative = inhibition",[1]; at 25.7 µM (top of the series),-1.95% (inactive)
same,max response,[1]; [11],-16.5%
same,max response,[1]; [12],-16.7%
Cc1c(C)c2c(c(C)c1O)CC[C@@](C)(CCC[C@H](C)CCC[C@H](C)CCCC(C)C)O2,"activity change, negative = inhibition",[1]; at 57.5 µM (top of the series),0.911% (inactive)
same,max response,[1]; [11],-14.2%
same,max response,[1]; [12],-14.3%
CC1=C(/C=C/C(C)=C/C=C/C(C)=C/C=C/C=C(C)/C=C/C=C(C)/C=C/C2=C(C)CCCC2(C)C)C(C)(C)CCC1,"activity change, negative = inhibition",[1]; at 57.5 µM (top of the series),1.45% (inactive)
same,max response,[1]; [11],15.1%
same,max response,[1]; [12],17%
CC[N+](C)(C)Cc1ccccc1Br,outcome,[2],inactive
same,outcome,[3],inactive
same,outcome,[4],inactive
same,"activity change, negative = inhibition",[1]; at 25.7 µM (top of the series),-0.125% (inactive)
same,"activity change, negative = inhibition",[1]; at 57.5 µM (top of the series),0.506% (inactive)
same,max response,[1]; [11],1.39% and 57.6%
same,max response,[1]; [12],2.06% and 57.4%
same,outcome,[5],inactive
same,outcome,[6],inactive
same,outcome,[7],inactive
same,Potency,[8],14.1 µM (active)
same,outcome,[9],inactive
same,Potency,[10],11.2 µM (active)
CCCC(=O)Nc1ncnc2c1ncn2C1OC2COP(=O)(O)OC2C1OC(=O)CCC (configuration not stated),"activity change, negative = inhibition",[1]; at 57.5 µM (top of the series),10.5% (inactive)
same,max response,[1]; [11],15.6%
same,max response,[1]; [12],29.9%
CCCC(=O)Nc1ncnc2c1ncn2[C@@H]1O[C@@H]2COP(=O)(O)O[C@H]2[C@H]1OC(=O)CCC,"activity change, negative = inhibition",[1]; at 57.5 µM (top of the series),1.77% (inactive)
same,max response,[1]; [11],-7.18%
same,max response,[1]; [12],-6.01%
CC1(C)S[C@@H]2[C@H](NC(=O)Cc3ccccc3)C(=O)N2[C@H]1C(=O)O,"activity change, negative = inhibition",[1]; at 25.7 µM (top of the series),-1.47% (inactive)
same,max response,[1]; [11],2.65%
same,max response,[1]; [12],2.53%
Cc1cn([C@H]2C[C@H](O)[C@@H](CO)O2)c(=O)[nH]c1=O,"activity change, negative = inhibition",[1]; at 57.5 µM (top of the series),-2.02% (inactive)
same,max response,[1]; [11],-24%
same,max response,[1]; [12],-24.4%
CN1Cc2c(N)cccc2C(c2ccccc2)C1 (configuration not stated),outcome,[4],inactive
same,"activity change, negative = inhibition",[1]; at 57.5 µM (top of the series),0.643% (inactive)
same,max response,[1]; [11],11.3%
same,max response,[1]; [12],9.26%
same,outcome,[5],inactive
CCN(CC)Cc1cc(Nc2ccnc3cc(Cl)ccc23)ccc1O,"activity change, negative = inhibition",[1]; at 25.7 µM (top of the series),-2.24% (inactive)
same,max response,[1]; [11],-18.5%
same,max response,[1]; [12],-20.7%
CC1=C(/C=C/C(C)=C/C=C/C(C)=C/C=C/C=C(C)/C=C/C=C(C)/C=C/C2=C(C)C(=O)CCC2(C)C)C(C)(C)CCC1=O,"activity change, negative = inhibition",[1]; at 57.5 µM (top of the series),5.18% (inactive)
same,max response,[1]; [11],20.9%
same,max response,[1]; [12],28.3%
CC(C)(C)C(=O)OCOC(=O)[C@@H]1N2C(=O)[C@@H](N=CN3CCCCCC3)[C@H]2SC1(C)C,"activity change, negative = inhibition",[1]; at 25.7 µM (top of the series),-0.208% (inactive)
same,max response,[1]; [11],-9.59%
same,max response,[1]; [12],-6.96%
O=c1ccn([C@@H]2O[C@H](CO)[C@@H](O)[C@H]2O)c(=O)[nH]1,"activity change, negative = inhibition",[1]; at 57.5 µM (top of the series),1.01% (inactive)
same,max response,[1]; [11],-6.37%
same,max response,[1]; [12],-5.71%
Oc1cc(O)c2c(c1)OC(c1ccc(O)c(O)c1)C(O)C2 (configuration not stated),"activity change, negative = inhibition",[1]; at 57.5 µM (top of the series),7.06% (inactive)
same,max response,[1]; [11],2.83%
same,max response,[1]; [12],12.7%
NC(=O)c1ncn(C2OC(CO)C(O)C2O)n1 (configuration not stated),"activity change, negative = inhibition",[1]; at 57.5 µM (top of the series),2.97% (inactive)
same,max response,[1]; [11],6.51%
same,max response,[1]; [12],12.6%
